For orientation: inhibition means the relative decrease from the control value, in per cent.

Values without a mark were called inactive. The rule behind the calls is not given here.

The target of the experiment is Pantothenate synthetase (Mycobacterium tuberculosis (strain ATCC 25618 / H37Rv)) (UniProt P9WIL5). In words: Recombinant Mtb pantothenate synthetase (PanC) inhibitors, coupled enzyme, confirmatory (AID 375).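 Note: 0% = full reaction with vehicle and 100% = no enzyme background.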 Particulars: coupled enzyme assay; at 10 µM, stronger effect = higher value.
Pantothenate synthetase (Mycobacterium tuberculosis (strain ATCC 25618 / H37Rv)), sequence (P9WIL5 whole entry, looked up): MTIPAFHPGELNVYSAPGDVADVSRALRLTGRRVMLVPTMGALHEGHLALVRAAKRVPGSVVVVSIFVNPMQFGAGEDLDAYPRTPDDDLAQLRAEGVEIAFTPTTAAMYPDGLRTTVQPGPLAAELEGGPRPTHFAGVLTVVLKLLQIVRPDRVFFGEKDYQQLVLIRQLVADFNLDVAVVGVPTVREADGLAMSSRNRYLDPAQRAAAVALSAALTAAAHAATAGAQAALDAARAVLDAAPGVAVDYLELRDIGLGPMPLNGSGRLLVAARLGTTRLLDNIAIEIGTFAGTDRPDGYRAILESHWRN
Turning to `Nc1ccc(S(=O)(=O)c2cccc(N)c2)cc1`, the inhibition is 8%.
For the compound `c1ccc(-n2ncc3c(N4CCCCC4)ncnc32)cc1`, the inhibition was 0%.
`O=C(NCc1ccccc1)N[C@@H](Cc1ccccc1)C(=O)O`: the inhibition was 1%.
Consider `CCCN(CCC)S(=O)(=O)c1ccc(C(=O)O)cc1`, for which the inhibition is 0%.
Regarding `CCOc1ccc(Cn2nnc(C(=O)Nc3ccc(OC)cc3OC)c2N)cc1`, the inhibition was 0%.
On to `CCOC(=O)N1CCN(C(=O)c2ccc(N3C(=O)CCC3=O)cc2)CC1`, for which the inhibition is 0%.
Take `Nc1nc(CN2CCOCC2)cs1`: the inhibition is 1%.
To `CCn1cc(C(=O)NCc2ccccc2OC)c(=O)c2cc(S(=O)(=O)N(C)C)ccc21` belongs 0%.
As to `CC(=O)c1c(C)nc(C)nc1NC(=O)Cc1ccccc1`, the inhibition was 0%.
For `Cc1ccc(-n2nc(C(=O)N3CCN(C)CC3)c3c4ccccc4n(C)c3c2=O)cc1`, the inhibition is 0%.
To `Cc1cc(NS(=O)(=O)c2ccc(NC(=O)Nc3ccc4c(c3)OCO4)cc2)no1` belongs 0%; to `COc1ccc(S(=O)(=O)NCCCN2CCOCC2)c2ccccc12`, 0%.
As for `Clc1ccc(Cn2c(CN3CCCC3)nc3ccccc32)cc1`, the inhibition is 8%.
Take `O=C(CSc1nnnn1Cc1ccccc1)Nc1ccc2c(c1)OCO2`: the inhibition is 1%.
In the case of `O=C(NCC1CCCO1)c1cccc(N2C(=O)C3C4C=CC(C4)C3C2=O)c1` (stereo not given), the inhibition was 11%.
With `O=C1C=C(NCc2ccco2)C2(CCCCC2)O1` the figure was 0%.
On to `Cc1onc(-c2ccccc2)c1C(=O)N1CCCSC1=Nc1ccccc1`, for which the inhibition is 6%.
Consider `Cc1ccc(NC(=O)c2ccccc2F)nc1`, for which the inhibition is 2%.
With `CC(=O)Nc1ccc(-c2nn[nH]n2)cc1Cl` the figure was 0%; with `O=C(O)c1ccccc1C(=O)Nc1ccccc1`, 0%.
With `O=C(CSc1nnc(CNC(=O)c2cccs2)o1)NC1CCCC1`, the inhibition was 0%.
In the case of `CCNC(=O)C1CC(=O)N(Cc2ccc3c(c2)OCO3)C(=Nc2ccc(OCC)cc2)S1` (stereo not given), the inhibition was 0%.
`CC1=C(C(=O)Nc2ccccc2)C(c2ccccn2)n2nc(CCCO)nc2N1` (stereo not given): the inhibition is 7%.
For `Cc1ccc(-c2nnc(N3CCN(C(=O)CN4C(=O)c5ccccc5C4=O)CC3)c3ccccc23)cc1`, the inhibition was 0%.
In the case of `Cc1cc2oc(C(=O)NC3CCS(=O)(=O)C3)c(C)c2cc1C` (stereo not given), the inhibition is 0%.
To `Cc1ccc(Cn2c(SCCN3CCCCC3)nc3c2c(=O)[nH]c(=O)n3C)cc1` belongs 2%; to `COC(=O)CSC1=C(C#N)C(c2ccccc2)CC(=O)N1` (stereo not given), 0%; to `O=C(NCc1cccs1)c1cc2c(s1)-c1ccccc1OC2`, 0%.
In the case of `CCCC(=O)Nc1ccc(NC(=O)c2cccs2)cn1`, the inhibition is 5%.
For `COc1cc(OC)c(OC)cc1CN(C)CCc1ccccn1`, the inhibition was 3%.
On to `CCn1cc(C(=O)NCC2COc3ccccc3O2)c2cc(OC)c(OC)cc2c1=O` (stereo not given), for which the inhibition is 11%.
With `O=C1NC(c2cccs2)Nc2ccccc21` (stereo not given) the figure was 0%; with `O=C(NC1CCCC1)c1ccc2nc[nH]c2c1`, 0%; with `Cn1c(=N)c(S(=O)(=O)c2ccccc2)cc2c(=O)n3ccccc3nc21`, 2%.
`CC(C)(C)OC(=O)NCCc1nnc(SCC(=O)c2ccc(Cl)cc2)o1`: the inhibition was 0%.
Regarding `O=C1c2ccccc2C(=O)N1CCC(=O)N1CCc2ccccc21`, the inhibition is 0%.
With `COC(=O)c1cc(NC(=O)C2CC=CCC2C(=O)O)cc(C(=O)OC)c1` (stereo not given) the figure was 3%.
Regarding `COc1ccc(Cn2c(CCCO)nc3ccccc32)cc1OC`, the inhibition is 0%.
With `N#CC1=C(N)S[C@H](C(=O)C23CC4CC(CC(C4)C2)C3)[C@H]1c1ccncc1`, the inhibition is 0%.
As for `CCOC(=O)C1CCN(Cc2ccc(F)c(Br)c2)CC1`, the inhibition was 0%.

These data come from PubChem BioAssay.
